MCF10A rerep: inducers of DNA re-replication in MCF 10A breast cells; MCF 10A DNA re-replication, Hoechst nuclear intensity, 48 h; Potency, µM (doses to about 46.1 µM), actives largely listed as activators; 2.9% of 350,000 active; also: nearly all actives have a fitted effect of over 50% in size
DT40 TDP1 no CPT: qHTS for Inhibitors of human tyrosyl-DNA phosphodiesterase 1 (TDP1): qHTS in cells in absence of CPT. 15% of 420,000 active. DT40 Tdp1-/- hTDP1 cells, no CPT, ATP luminescence, 48 h. Potency, µM (highest dose often 46.2 µM), hits mostly inhibitors. AID 686978, 2013; also: nearly all actives have a fitted effect of over 55% in size
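Seeded 400 DT40-hTDP1 cells/well (vehicle DMSO, no 20 nM CPT); pinned compounds; ≥48 hr at 37 °C; CellTiter-Glo luminescence as viability measure.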
SW480 rereplic: DNA re-replication induction in SW480 cells; SW480 DNA re-replication, Hoechst DNA content imaging, 48 h; Potency, µM (highest dose often 46.1 µM), actives largely listed as activators; 1.8% of 340,000 active; AID 624297; also: nearly all actives have a fitted effect of over 55% in size
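Treated cells incubate 48 hr (37 C, 5% CO2), are stained 40 min with Hoechst, and nuclear fluorescence is enumerated; a rise in nuclei with high DNA signal marks re-replication.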
BCR signal inh: inhibitors of chronic active B-cell receptor signaling | ABC-DLBCL IkBa-CBG/CBR reporter, luminescence ratio, 4 h | Potency, µM (highest dose often 46.1 µM), most hits filed as inhibitors | 0.05% of 340,000 active | AID 493014; active = well fitted inhibition curve with a large enough effect in the signal ratio, with a control signal flat, not every such curve was filed as active; inconclusive = small, poorly fitted or top-dose-only effect, or effect the other way, or a change in a side signal; the % refers to the signal ratio
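Concentration-response series (up to 46 uM) were applied to TMD8 dual-reporter cells for 4 h at 37C with doxycycline. Green/red ratio, after filter-overlap correction, defined %Activity; red signal alone was normalised to basal cells and zero luminescence.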
DT40 TDP1 CPT: DT40-hTDP1 cell growth loss with CPT; 12% of 420,000 active; Potency, µM (series often up to 46.2 µM), hits mostly inhibitors; AID 686979; chicken DT40 Tdp1-/-;hTDP1 cells + 20 nM CPT, ATP luminescence, 48 h; also: nearly all actives have a fitted effect of over 55% in size
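Chicken DT40 Tdp1-/- cells complemented with human TDP1, 400 cells/well, exposed to compounds plus 20 nM camptothecin for at least 48 h at 37 C; viability read as ATP content by CellTiter-Glo luminescence.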
IL-1B inflam inh: inhibitors of inflammasome signaling (IL-1 beta secretion) | THP-1 LPS/ATP IL-1B secretion, AlphaLISA, 16 h; stronger effect = lower value | activity change, % at 57.5 µM | 4.7% of 360,000 active; in the data active = activity change below about -50%; inconclusive = mostly about -30% to -49%
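Secreted IL-1B measured by AlphaLISA bead assay after 16 h compound exposure of THP-1 cells; compounds (final up to 57.5 uM) added 1 h before LPS (250 ng/mL) and ATP (1.25 mM) stimulation; lower signal means less secretion.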
A number is an active result; . = inactive; ? = inconclusive; / = no result given; ! = not confirmed by another sample. A selection: hits, their analogues and other compounds. The true share with any hit is near 19%. Unless noted, calls follow the shape of the dose curve; as a rule, active = well fitted curve in the direction sought with a large enough effect; inconclusive = small, poorly fitted or top-dose-only effect, or another doubt; inactive = no such curve, though single readings can be large; an effect the other way counts as inactive or inconclusive.

SMILES	MCF10A rerep	DT40 TDP1 no CPT	SW480 rereplic	BCR signal inh	DT40 TDP1 CPT	IL-1B inflam inh
COc1ccc(C2CC(=O)Nc3cc4c(cc32)OCO4)c(OC)c1 (configuration not stated)	/	14.6µM	/	/	?	/
O=P(Oc1ccc(-c2ccccc2)cc1)(N1CC1)N1CC1	.	9.2µM	.	/	2.1µM	.
COc1ccc(Cl)cc1C(=O)Nc1ccc([N+](=O)[O-])cc1Cl	/	.	/	/	?	/
O=C(c1ccco1)N1Cc2ccccc2-n2nncc2C1	/	.	/	/	.	.
C[N+]1(C)CCC(OC(=O)C(c2ccccc2)c2ccccc2)CC1	.	.	.	/	.	.
COCCCNC(=O)c1c(NC(=O)c2ccco2)n(Cc2ccccc2)c2nc3ccccc3nc12	?	26µM	?	.	?	.
Cc1nnc2n1-c1sc(CCc3ccc(CC(C)C)cc3)cc1C(c1ccccc1Cl)=NC2C (configuration not stated)	/	12µM	/	/	?	/
COc1ccc(-c2nc3ccccc3c(=O)n2-c2ccc(OC)cc2)cc1	.	?	.	?	?	.
CCOc1ccc(NC(=O)C2CCCN2C(=O)Oc2ccccc2)cc1 (configuration not stated)	.	.	?	.	.	.
O=C1NC(=O)C(=Cc2ccc(-c3ccc(Cl)cc3)o2)C(=O)N1	.	8.2µM	.	?	5.8µM	-108
CC(=O)N1CCN(c2ccc(OC[C@H]3CO[C@](Cn4ccnc4)(c4ccc(Cl)cc4Cl)O3)cc2)CC1	?	6.3µM	?	.	6.3µM!	.
CC(=O)O[C@@]12CO[C@@H]1C[C@H](O)[C@@]1(C)C(=O)[C@H](O)C3=C(C)[C@@H](OC(=O)[C@H](O)[C@@H](NC(=O)c4ccccc4)c4ccccc4)C[C@@](O)([C@@H](OC(=O)c4ccccc4)C12)C3(C)C (some centres not stated)	?	0.21µM	2.6µM	.	0.033µM	.
O=C1NC(=O)C(=Cc2ccc(-c3ccc(S(=O)(=O)N4CCOCC4)cc3)o2)C(=O)N1	.	?	.	?	?	.
CCN1C[C@@]2(COC(=O)c3ccccc3N3C(=O)CC(C)C3=O)CC[C@H](OC)[C@]34C5C[C@@H]6[C@@H](OC)C[C@@](O)(C5[C@H]6OC)[C@@](O)(C13)[C@@H](OC)C24 (some centres not stated)	/	.	/	/	.	/
COc1ccc(OC)c(N2C(=O)CC(=O)NC2=O)c1	.	.	.	.	.	.
COc1ccccc1N1CCN(Cc2ccccc2)CC1	.	.	.	.	.	.
O=C1NC(=O)C(=Cc2cccc(OCCOc3ccccc3)c2)C(=O)N1	.	?	.	?	?	.
O=c1c2ccccc2nc(/C=C/c2ccccn2)n1-c1ccccc1	?	.	.	.	.	?
OCCN1CCN(CC/C=C2/c3ccccc3Sc3ccc(Cl)cc32)CC1	4.6µM	23µM	.	?	?	?
COc1ccc(C(=O)O/N=C(/C(N)=O)P(=O)(OC(C)C)OC(C)C)cc1	.	?	.	?	?	/
CCCCCn1c(=O)c(C(=O)Nc2nc(CC(=O)OCC)cs2)c(O)c2ccccc21	.	4.6µM	.	.	4.1µM	.
C[n+]1c(-c2ccccc2)cc(CCCCc2cc(-c3ccccc3)[n+](C)c(-c3ccccc3)c2)cc1-c1ccccc1	?	5.17µM	.	.	2.59µM	-100.3
O=C1C2CCCC1C(N1CCCCC1)CC2 (configuration not stated)	.	.	.	.	.	.
CC(C)c1ccc(Cc2cn3cc(-c4cc5ccccc5oc4=O)nc3s2)cc1	/	0.18µM	/	/	0.26µM	/
CCc1ccc(-n2c(O)c(C=NCCN(CC)CC)c(=O)[nH]c2=O)cc1	.	.	.	?	.	.
SMILES	MCF10A rerep	DT40 TDP1 no CPT	SW480 rereplic	BCR signal inh	DT40 TDP1 CPT	IL-1B inflam inh
Cc1ccccc1-c1nc(CN2C(=O)CN=C(c3ccccc3)c3ccccc32)c(C)o1	/	.	/	/	?	/
CCCC1(CC(C)CC)C(=O)NC(=O)NC1=O (configuration not stated)	/	.	/	/	.	.
COc1ccc(CCN)cc1S(N)(=O)=O	/	.	/	/	.	.
CCC1C(C)=NN=C(c2ccc(OC)c(OC)c2)c2cc(OC)c(OC)cc21 (configuration not stated)	.	?	.	/	?	/
Cc1ccc(C)c(N2CCN(c3ncnc4onc(C)c34)CC2)c1	/	13µM	/	/	?	/
COc1cc(C(c2c(O)c3ccccc3oc2=O)c2c(C)n(C)n(-c3ccccc3)c2=O)ccc1OCC(=O)O (configuration not stated)	/	.	/	/	.	/
CSc1ccc(CN2CCC2(C)C(=O)Nc2cccc(NS(C)(=O)=O)c2)cc1 (configuration not stated)	/	23.1µM	/	/	18.4µM	.
COC(=O)C1=C(c2ccc(OC)c(OC)c2)C[C@@H]2CC[C@H]1N2C(=O)NC1Cc2ccccc2C1	.	.	.	?	?	.
CC(=O)OC1CCC2(C)C(CCC3C4CC(N5CC5)C(C(C)=O)C4(C)CC(=O)C32)C1 (configuration not stated)	?	15µM	?	/	12µM	.
CC1(C)CC2CCC(O)C2C(CCO)N1 (configuration not stated)	?	.	.	/	.	.
CCOc1ccc(C2c3c(-c4ccccc4O)n[nH]c3C(=O)N2Cc2ccncc2)cc1 (configuration not stated)	/	5.17µM	/	/	7.31µM	/
COC(=O)C1=C(c2ccc(F)cc2F)C[C@@H]2CC[C@H]1N2C	.	.	.	.	.	.
CN1/C(=C/C(=O)c2nc(S(C)(=O)=O)ncc2Cl)C(C)(C)c2ccccc21	?	0.46µM	12µM	?	0.58µM	-100
CCCCCc1cc(O)c2c(c1)OC(C)(C)[C@@H]1CCC(C)=C[C@@H]21	/	?	/	/	21µM	/
Cc1cccc(C)c1-n1nnnc1C(c1cccc2ccccc12)N1CCC2(CC1)C(=O)NCN2c1ccccc1 (configuration not stated)	/	12µM	/	/	18µM	.
N#CC1=C(N)Oc2c(c(=O)sc3ccccc23)C1c1ccncc1 (configuration not stated)	21µM	?	13µM	.	?	.
COc1ccc(Nc2nc(-c3ccccc3O)nc3ccccc23)cc1	.	18µM	.	?	?	/
CC1CC(C)CN(S(=O)(=O)c2ccc3c(c2)oc(=O)n3CC(=O)N(C)Cc2ccccc2)C1 (configuration not stated)	.	?	.	.	?	.
CN1CCN(c2ccc([N+](=O)[O-])c3no[n+]([O-])c23)CC1	2.3µM	0.16µM	?	?	0.18µM	-101
CCC(=O)Nc1cc(C(=O)O)ccc1S(=O)(=O)c1ccc(C)cc1	.	.	.	.	.	.
